Assay outcomes deposited in PubChem BioAssay by National Center for Advancing Translational Sciences (NCATS).
TDP43 rescue = qHTS of TDP-43 Inhibitors | Potency, µM (series often up to 46.1 µM), for the others: at the highest dose growth rescue (activation), usual class: activators | hit rate 1.8% among 410,000 | AID 652104, 2013 | TDP-43 expressing yeast growth rescue, BacTiter-Glo, 24 h; note: potency is the fitted concentration of half-maximal effect; % of control where 0% means no effect; nearly all actives have a fitted effect of over 50% in size
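In this qHTS, compounds that restore growth of yeast expressing TDP-43 appear as activators. Cells (OD600=0.02, galactose medium, raffinose-pregrown) are incubated with compound 24 hr at 30 deg C and growth is quantified by BacTiter-Glo.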
aSyn rescue = qHTS of alpha-syn Inhibitors; Yeast expressing alpha-synuclein, growth rescue, BacTiter-Glo, 24 h; hit rate 0.14% among 370,000; Potency, µM (doses to about 46.1 µM), for the others: at the top dose growth rescue (activation), usual class: activators; AID 652106, 2013; note: potency is the fitted concentration of half-maximal effect; % of control where 0% means no effect; nearly all actives have a fitted effect of over 65% in size
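Screening used galactose-induced yeast with toxic alpha-synuclein levels, exposed to compound for 24 hr at 30 deg C. Cell growth, read with BacTiter-Glo luminescence, gave the measured signal.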
FUS suppressor = qHTS for Suppressors of FUS Proteinopathy: Primary screen using FUS-linked yeast assay. AID 1347120, 2019. hit rate 0.24% among 390,000. Potency, µM (top dose mostly 76.6 µM), usual class: activators. S. cerevisiae FUS-expressing, growth rescue, OD600, 24 h;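 note: potency is the fitted concentration of half-maximal effect; plate controls were DMSO vehicle for no effect and reference control for full effect; nearly all actives have a fitted effect of over 55% in size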
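Restored growth of FUS-toxic S. cerevisiae, read as 600 nm absorbance after 24 h at 30C in galactose medium (starting OD 0.005). Controls CP55940 and DMSO.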
LDHA inh = qHTS assay for inhibitors of human lactate dehydrogenase | L-lactate dehydrogenase A chain (Homo sapiens), P00338 | purified LDHA, NADH/diaphorase-resazurin fluorescence; stronger effect = lower value | activity change, % (values are at about 110 or 230 µM) | hit rate 0.15% among 480,000 | AID 1347041, 2019; in the data active = activity change below about -30%; inconclusive = mostly about -25% to -30%;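 note: plate controls were DMSO wells for no effect and wells without enzyme for full effect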
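Resorufin fluorescence (ex540/em590), read at 0 and 20 min after diaphorase/resazurin addition, reports the NADH left after a 5 min room-temperature reaction of 2 nM human LDH5 with 0.06 mM NADH and 0.2 mM pyruvate.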
IDH1 R132H inh = qHTS for Inhibitors of mutant isocitrate dehydrogenase 1 (IDH1): qHTS | Isocitrate dehydrogenase [NADP] cytoplasmic (Homo sapiens), O75874 | IDH1-R132H enzyme, NADPH consumption, diaphorase/resazurin fluorescence | Potency, µM (top dose mostly 76.6 µM), inactives show at the highest dose activity change, negative = inhibition, actives largely listed as inhibitors | hit rate 0.093% among 390,000; note: potency is the fitted concentration of half-maximal effect; % is set by controls: 0 for no effect and ±100 for the full control effect; nearly all actives have a fitted effect of over 65% in size
Target sequence (O75874 whole entry R132H, stated change not applied): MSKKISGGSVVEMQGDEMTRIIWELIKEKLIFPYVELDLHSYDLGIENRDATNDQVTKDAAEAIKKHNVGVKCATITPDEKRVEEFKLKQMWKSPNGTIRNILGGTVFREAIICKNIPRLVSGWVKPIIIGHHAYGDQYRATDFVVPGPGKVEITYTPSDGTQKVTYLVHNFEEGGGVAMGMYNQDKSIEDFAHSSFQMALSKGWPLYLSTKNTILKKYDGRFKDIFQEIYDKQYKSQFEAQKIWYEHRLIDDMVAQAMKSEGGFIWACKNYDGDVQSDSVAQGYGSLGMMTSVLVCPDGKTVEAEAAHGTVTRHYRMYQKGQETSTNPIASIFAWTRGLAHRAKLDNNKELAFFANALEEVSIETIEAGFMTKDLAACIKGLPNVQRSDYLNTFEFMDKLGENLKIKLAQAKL
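IDH1-R132H (0.5 ug/mL) preincubated 30 min with compound, then NADPH (0.016 mM) and alpha-KG (2 mM) added; 80 min at RT, pH 7.5. Remaining NADPH coupled via diaphorase/resazurin to fluorescence (540/590 nm); concentration-response curves normalized to no-enzyme control.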
Abeta rescue = qHTS for compounds that reverse cellular toxicity of Amyloid beta (A-beta) peptide in yeast: Primary Screen. yeast expressing A-beta42, growth rescue, OD600, 48 h; response scale: 0% DMSO, 100% iron-clioquinol control. Potency, µM (highest dose often 46.1 µM), usual class: activators. hit rate 0.063% among 410,000. AID 1347071, 2019; note: potency is the fitted concentration of half-maximal effect; nearly all actives have a fitted effect of over 55% in size
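Yeast A-beta toxicity model in growth medium with pinned compounds, 48 h at 30 C; growth read as absorbance at 600 nm. Normalized to FeCl3/clioquinol equimolar mix (positive) and DMSO (negative).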
Starred values were filed as active, the others as inactive; i = inactive; u = inconclusive; x = no result given; [ ] = another dose, or the depositor's remark. Compounds with a hit are over-represented: about 2% of the library has one in this group of screens. Unless noted, calls come from the whole dose curve; as a rule, active = well fitted curve in the direction sought with a large enough effect; inconclusive = small, poorly fitted or top-dose-only effect, or another doubt; inactive = no such curve, though single readings can be large; an effect the other way counts as inactive or inconclusive.

SMILES | TDP43 rescue | aSyn rescue | FUS suppressor | LDHA inh | IDH1 R132H inh | Abeta rescue
CCOC(=O)[C@]12CCCC=C1N(CCC1=CCCCC1)C(=O)[C@H](CC(=O)NCCC(C)C)C2 | 25µM* | -18% | i | 1 | x | i
CSCc1c(C(=O)OC2CCOC2=O)oc2ccccc12 (stereo not given) | x | x | x | 13 | x | x
CC(C)c1ccc(/C=N/Nc2cc(N3CCOCC3)nc(N3CCOCC3)n2)cc1 | 14% | -1% | i | 4 | 5% | i
O=C(Nc1ccc(C2=NCCN2)cc1)c1ccc(C(=O)Nc2ccc(C3=NCCN3)cc2)c(Cl)c1 | 16% | -8% | i | -33* | 1% | i
Fc1cccc(Cl)c1C1NC(=S)NC2=C1CCc1ccccc12 (stereo not given) | x | x | x | 1 | x | x
COc1ccc(CNC(=O)CCSCc2cccc(Cl)c2)cc1 | 24% | 9% | i | -5 | 2% | i
COc1ccccc1N1CCN(C(=O)c2cc(-c3ccc(C)cc3)on2)CC1 | u | -13% | i | -5 | -4% | i
N#C/C(=C\Nc1ccccc1O)c1nc2ccccc2o1 | 7.1µM* | -40% | i | -9 | -4% | i
O=C(c1ccccc1)c1ccc(O)cc1 | x | x | x | 1 | x | x
CCn1c(C)c(C)c2cc(C(=O)N3CCc4ccccc4C3)ccc21 | 20µM* | 26% | i | 0 | 2% | x
COc1ccccc1-c1cc(NC=O)c2ncc(-c3cccc(C(F)(F)F)c3)n2c1 | 22µM* | 14% | i | -1 | x | i
CC1(C)CC(=O)C2=C(C1)Nc1c(c(=O)[nH]c(=O)n1Cc1ccccc1)C2c1ccc2c(c1)OCO2 (stereo not given) | x | x | x | 1 | x | x
COc1ccc(N2CCN(C(=O)CCC(=O)N3CCOc4ccc(Cl)cc43)CC2)cc1 | 16µM* | 10% | i | -4 | -6% | i
Cn1c2ccccc2c2cc(C(=O)N3CCOCC3)sc21 | 14µM* | 3% | i | 6 | -1% | i
O=C(Cn1c(=O)n(CCc2ccccc2)c(=O)c2sccc21)c1ccc(F)cc1 | x | x | x | 5 | x | x
COc1ccc(-c2ocnc2C(=O)Nc2cc(F)ccc2F)cc1OC | x | x | x | -1 | x | x
c1cncc(-c2nnc(-c3cccnc3)nn2)c1 | 14% | -40% | i | 34 | 18% | i
Cc1cccc(-c2nc(Nc3ccc(C(=O)O)cc3)c3ccccc3n2)c1 | x | x | x | -39* | x | x
Cc1ccc(/C(N)=N/OC(=O)c2ccco2)cc1 | u | -18% | i | 1 | 4% | i
O=C1CCCCCN1C(=O)c1ccccc1 | -16% | -1% | i | 0 | -9% | i
COc1ccccc1/C=C1\SC(N2CCC(C)CC2)=NC1=O | 13µM* | 17% | i | 1 | -3% | i
CCOc1ccccc1C(=O)N(Cc1cccs1)c1ccc(Cl)cc1 | 22µM* | x | i | 1 | -4% | i
CC(C)COc1ccc(N)cc1OCC(C)C | 11µM* | -2% | u | 10 | 10% | i
O=C1c2ccccc2CCC12N=NCC2c1ccc(Cl)cc1 (stereo not given) | u | 14% | i | 2 | 9% | i
Fc1ccccc1N1CCN(CC2CC3C=CC2C3)CC1 (stereo not given) | -21% | 7% | i | -7 | 0% | i
SMILES | TDP43 rescue | aSyn rescue | FUS suppressor | LDHA inh | IDH1 R132H inh | Abeta rescue
CC(=O)N1CCN(C2=NC(=O)C(=C3CCCCC3)S2)CC1 | -16% | -7% | i | 1 | -3% | i
Cc1cccc(CSCc2ccc(C(=O)NCCc3ccccc3)o2)c1 | 35µM* | 21% | i | -3 | -5% | i
O=C1C=C(c2ccc(OC(F)(F)F)cc2)C[C@@H](c2ccc(F)cc2)C1 | 14µM* | -7% | i | 0 | 7% | u
Cc1c(NS(=O)(=O)c2ccccc2)cc(Cl)c(O)c1C | 10µM* | 6% | x | 14 | 0% | i
CCOc1ccc2[nH]cc(S(=O)(=O)c3ccc(C)cc3)c(=O)c2c1 | 18% | 1% | i | -3 | 2% | i
O=C(c1cccc(F)c1)N1CCC(c2nc3ccccc3s2)CC1 | 13µM* | 4% | i | -6 | 13% | i
CCCCCn1c(CN2CCN(c3cccc(Cl)c3)CC2)nc2c1c(=O)n(C)c(=O)n2C | u | -3% | u | -1 | 6% | i
Cc1ccc(OCC(=O)Nc2ccc(Cl)cc2)c([N+](=O)[O-])n1 | 13µM* | 2% | i | -4 | -3% | i
O=C(c1ccco1)N1CC2(CC(c3ccc(Cl)cc3)=NO2)CN1Cc1ccc(Br)cc1 (stereo not given) | 32µM* | 12% | i | 0 | -5% | i
CC1(C(=O)Nc2ccc3c(c2)OCCO3)CN(S(C)(=O)=O)CC(=O)N1Cc1cccc(C(F)(F)F)c1 (stereo not given) | 22µM* | 13% | i | -5 | x | i
N#Cc1c(N)n[nH]c1CCCNC(=O)c1cn(Cc2ccccc2)nc1-c1ccccc1 | x | x | x | 5 | x | x
COc1cnc(-c2ccccn2)nc1Oc1ccc(F)cc1F | 19% | -11% | i | 1 | 3% | 22µM*
O=C(c1cc(-c2cccs2)nc2ccccc12)N1CCN(c2cccc(C(F)(F)F)c2)CC1 | x | x | x | 7 | x | x
COc1ccc(-c2csc(C(O)c3ccc(F)cc3)n2)cc1OC (stereo not given) | 22µM* | 13% | i | -1 | x | i
O=C(c1ccccc1)N(C(=O)c1ccccc1)c1ccccc1 | 4.5µM* | -10% | i | -3 | 5% | i
CC(C)CC(N)c1csc(NC(=O)NCCc2ccccc2)n1 (stereo not given) | 12% | 2% | i | -2 | x | i
Clc1ccc(-c2nc3c4ccccc4ccn3c2Cc2cccc(Cl)c2)cc1 | 6% | 9% | i | 3 | x | i
Cc1cccc(NC(=O)c2ccc([N+](=O)[O-])s2)c1C | 11µM* | 2% | i | 0 | -6% | u
COc1nc(-c2ccccc2)c2cc(C)ccc2n1 | 13µM* | 5% | i | -2 | 0% | i
CN1CCN(c2ccc3cc(S(=O)(=O)N4CCCC4)ccc3n2)CC1 | x | x | x | 12 | x | x
CC(C)(C)c1cc(/C=C/C(=O)O)cc(C(C)(C)C)c1O | x | x | x | -5 | x | x
Cc1ccc(C)c(CNC(=O)c2sc3ncnc(N(C)C4CCCCC4)c3c2C)c1 | 22µM* | x | i | -3 | x | i
COc1ccc(-n2cnc3c2NC(=O)CC3c2cc(OC)c3c(c2OC)OCO3)cc1 (stereo not given) | x | x | x | 75 | x | x
